# Data: ChEMBL document CHEMBL5606458, “ASAP - ZIKV NS2B-NS3 protease fluorescence single point” (2024)
# Screen size: about 2,700 compounds; about 160 (5.9%) showed an effect of 50% or more. Many of the other results were omitted from the sample, so strong results are more common in it than they were.
# Target: Nonstructural protein 3 (Zika virus) (UniProt A0A024AXB9)
# [1] = PRVABC59, Concentration 50.0 uM, Number of replicates 1.0
# Chain of Nonstructural protein 3 (Zika virus) (A0A024AXB9 as listed by the source): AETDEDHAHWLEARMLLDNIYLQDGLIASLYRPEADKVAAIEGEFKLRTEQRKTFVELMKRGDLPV
smiles,measurement,setting,value
Cc1ccc(N)cc1NC(=O)c1ccc2c(c1)CCNCC2,inhibition,"PRVABC59, Concentration 49.95 uM, Number of replicates 2.0, Standard deviation 12.72305005425739 %",-5.44%
same,inhibition,"PRVABC59, Concentration 99.9 uM, Number of replicates 2.0, Standard deviation 9.350903464198954 %",18.5%
CN1[C@@H]2CCC[C@H]1C[C@@H](NC(=O)C1CCN(c3ccc(C=O)cc3)CC1)C2,inhibition,[1],43.1%
O=Cc1ccc(N2CCC(C(=O)NC[C@@H]3CCCN4CCCC[C@H]34)CC2)cc1,inhibition,[1],36.4%
CCN1CCN(c2ccc(NC(=O)C3CCN(c4ccc(C=O)cc4)CC3)cc2)CC1,inhibition,[1],54.8%
N#Cc1ccc(NC(=O)C2CCN(c3ccc(C=O)cc3)CC2)cc1Br,inhibition,[1],22.8%
Cc1ccc2cccc(NC(=O)C3CCN(c4ccc(C=O)cc4)CC3)c2n1,inhibition,[1],60.8%
CCn1ccnc(N2CC[C@H](c3cccc(C#N)c3)C2)c1=O,inhibition,"PRVABC59, Concentration 50.0 uM, Number of replicates 2.0, Standard deviation 16.00595625597801 %",20.3%
same,inhibition,"PRVABC59, Concentration 100.0 uM, Number of replicates 2.0, Standard deviation 3.036416764525631 %",15.1%
same,inhibition,"PRVABC59, Concentration 200.0 uM, Number of replicates 2.0, Standard deviation 6.611719762363672 %",25.1%
CNc1cc(COc2cccnc2F)nc(N2CCNCC2)n1,inhibition,"PRVABC59, Concentration 49.5 uM, Number of replicates 2.0, Standard deviation 2.059359081452019 %",4.89%
same,inhibition,"PRVABC59, Concentration 99.01 uM, Number of replicates 2.0, Standard deviation 2.151250675148563 %",12.3%
same,inhibition,"PRVABC59, Concentration 198.0 uM, Number of replicates 2.0, Standard deviation 2.3891841335084476 %",24%
CCn1ccnc(N2CC[C@H](c3ccc(F)cc3)C2)c1=O,inhibition,"PRVABC59, Concentration 49.5 uM, Number of replicates 2.0, Standard deviation 0.27991239382631117 %",8.78%
same,inhibition,"PRVABC59, Concentration 99.01 uM, Number of replicates 2.0, Standard deviation 0.05869134101275442 %",18.2%
same,inhibition,"PRVABC59, Concentration 198.0 uM, Number of replicates 2.0, Standard deviation 0.2009049231321535 %",32.5%
c1ccc2c(CN3CCC(n4cccn4)CC3)c[nH]c2c1,inhibition,"PRVABC59, Concentration 49.5 uM, Number of replicates 2.0, Standard deviation 0.7832462431332359 %",26.9%
same,inhibition,"PRVABC59, Concentration 99.01 uM, Number of replicates 2.0, Standard deviation 1.440111283496493 %",42.5%
same,inhibition,"PRVABC59, Concentration 198.0 uM, Number of replicates 2.0, Standard deviation 0.6771494756145803 %",60.2%
NC(=O)[C@H]1CCCN(Cc2c[nH]c3ccccc23)C1,inhibition,"PRVABC59, Concentration 49.5 uM, Number of replicates 2.0, Standard deviation 3.1390869089666538 %",3.79%
same,inhibition,"PRVABC59, Concentration 99.01 uM, Number of replicates 2.0, Standard deviation 3.56900861889403 %",10.6%
same,inhibition,"PRVABC59, Concentration 198.0 uM, Number of replicates 2.0, Standard deviation 2.510612912991002 %",20.5%
NC(=O)C1CCN(Cc2c[nH]c3ccccc23)CC1,inhibition,"PRVABC59, Concentration 49.5 uM, Number of replicates 2.0, Standard deviation 3.887096953751933 %",5.72%
same,inhibition,"PRVABC59, Concentration 99.01 uM, Number of replicates 2.0, Standard deviation 2.3727111220616615 %",14.1%
same,inhibition,"PRVABC59, Concentration 198.0 uM, Number of replicates 2.0, Standard deviation 2.367525373820881 %",27.9%
O=C(O)c1ccn(C2CCN(Cc3c[nH]c4ccccc34)CC2)n1,inhibition,"PRVABC59, Concentration 49.5 uM, Number of replicates 2.0, Standard deviation 1.5195725914554161 %",20.5%
same,inhibition,"PRVABC59, Concentration 99.01 uM, Number of replicates 2.0, Standard deviation 1.1461623032421138 %",35.4%
same,inhibition,"PRVABC59, Concentration 198.0 uM, Number of replicates 2.0, Standard deviation 1.0942994260377004 %",52.6%
NC[C@H]1C[C@@H](NC(=O)[C@@H](NC(=O)OCc2ccccc2)c2ccc(OCc3ccccc3)cc2)C1,inhibition,"PRVABC59, Concentration 49.5 uM, Number of replicates 2.0, Standard deviation 0.8838686407925086 %",24%
same,inhibition,"PRVABC59, Concentration 99.01 uM, Number of replicates 2.0, Standard deviation 0.4383595932929543 %",66.8%
same,inhibition,"PRVABC59, Concentration 198.0 uM, Number of replicates 2.0, Standard deviation 0.05241044906026695 %",91.6%
NC[C@H]1C[C@H](NC(=O)[C@@H](NC(=O)OCc2ccccc2)c2ccc(OCc3ccccc3)cc2)C1,inhibition,"PRVABC59, Concentration 49.5 uM, Number of replicates 2.0, Standard deviation 1.2395145381206512 %",10.3%
same,inhibition,"PRVABC59, Concentration 99.01 uM, Number of replicates 2.0, Standard deviation 2.826506577153246 %",46.7%
same,inhibition,"PRVABC59, Concentration 198.0 uM, Number of replicates 2.0, Standard deviation 0.7649713696189122 %",82.7%
COc1cnccc1NC(=O)c1cccn(CC(C)C)c1=O,inhibition,"PRVABC59, Concentration 49.5 uM, Number of replicates 2.0, Standard deviation 2.517858799186995 %",14.1%
same,inhibition,"PRVABC59, Concentration 99.01 uM, Number of replicates 2.0, Standard deviation 2.0130939800794283 %",24.9%
same,inhibition,"PRVABC59, Concentration 198.0 uM, Number of replicates 2.0, Standard deviation 1.1565850502914639 %",38%
O=C1NCc2ccccc2C12CCN(C1CS(=O)(=O)C1)CC2,inhibition,"PRVABC59, Concentration 49.5 uM, Number of replicates 2.0, Standard deviation 2.478163590707131 %",-2.5%
same,inhibition,"PRVABC59, Concentration 99.01 uM, Number of replicates 2.0, Standard deviation 1.6189007436906162 %",-1.76%
same,inhibition,"PRVABC59, Concentration 198.0 uM, Number of replicates 2.0, Standard deviation 2.7604333789428463 %",-2.06%
N#C[C@H](c1c[nH]c2ccccc12)N1CCCCC1,inhibition,"PRVABC59, Concentration 49.5 uM, Number of replicates 2.0, Standard deviation 0.9976655532404076 %",2.57%
same,inhibition,"PRVABC59, Concentration 99.01 uM, Number of replicates 2.0, Standard deviation 2.0662033924754 %",3.53%
same,inhibition,"PRVABC59, Concentration 198.0 uM, Number of replicates 2.0, Standard deviation 2.2933585318984724 %",2.01%
CN(C)Cc1cccc(C(=O)Nc2cc(Cl)cc(C(=O)NC(C)(C)CO)c2)c1,inhibition,"PRVABC59, Concentration 49.5 uM, Number of replicates 2.0, Standard deviation 1.8243044214328226 %",6.06%
same,inhibition,"PRVABC59, Concentration 99.01 uM, Number of replicates 2.0, Standard deviation 1.3712089412013073 %",12.5%
same,inhibition,"PRVABC59, Concentration 198.0 uM, Number of replicates 2.0, Standard deviation 2.8457565601547175 %",22%
CC(C)(CO)NC(=O)c1cc(Cl)cc(NC(=O)c2cc(Cl)ccc2O)c1,inhibition,"PRVABC59, Concentration 49.5 uM, Number of replicates 2.0, Standard deviation 2.1093755895168673 %",7.55%
same,inhibition,"PRVABC59, Concentration 99.01 uM, Number of replicates 2.0, Standard deviation 4.458409623609473 %",13.5%
same,inhibition,"PRVABC59, Concentration 198.0 uM, Number of replicates 2.0, Standard deviation 1.5634862358558868 %",19.6%
CN(C)Cc1ccc(C(=O)Nc2cc(Cl)cc(C(=O)NC(C)(C)CO)c2)[nH]1,inhibition,"PRVABC59, Concentration 49.5 uM, Number of replicates 2.0, Standard deviation 0.7294034755731748 %",25.7%
same,inhibition,"PRVABC59, Concentration 99.01 uM, Number of replicates 2.0, Standard deviation 0.13537432871783928 %",38.6%
same,inhibition,"PRVABC59, Concentration 198.0 uM, Number of replicates 2.0, Standard deviation 2.37813693875156 %",53.1%
O=C(Nc1ccc2c(c1)B(O)OC2)c1cccc(OCc2c(Cl)cccc2Cl)c1,inhibition,"PRVABC59, Concentration 49.5 uM, Number of replicates 2.0, Standard deviation 1.6182218422548027 %",13.7%
same,inhibition,"PRVABC59, Concentration 99.01 uM, Number of replicates 2.0, Standard deviation 3.3767515547267357 %",18.1%
same,inhibition,"PRVABC59, Concentration 198.0 uM, Number of replicates 2.0, Standard deviation 1.8193304189589607 %",26.3%
C[C@@H](NC(=O)c1cc(Cl)ccc1NS(=O)(=O)c1ccc(Oc2ccccc2Cl)cc1)[C@H]1CCCO1,inhibition,"PRVABC59, Concentration 49.5 uM, Number of replicates 2.0, Standard deviation 0.31998022259385983 %",30.9%
same,inhibition,"PRVABC59, Concentration 99.01 uM, Number of replicates 2.0, Standard deviation 0.2133183501303701 %",35.1%
same,inhibition,"PRVABC59, Concentration 198.0 uM, Number of replicates 2.0, Standard deviation 0.1263515313886271 %",23.8%
CC[C@H]1CCN(C(=O)c2cc(Cl)ccc2NS(=O)(=O)c2ccc(Oc3ccccc3Cl)cc2)C1,inhibition,"PRVABC59, Concentration 49.5 uM, Number of replicates 2.0, Standard deviation 0.8056939918249262 %",9.4%
same,inhibition,"PRVABC59, Concentration 99.01 uM, Number of replicates 2.0, Standard deviation 0.9468131045821944 %",15.3%
same,inhibition,"PRVABC59, Concentration 198.0 uM, Number of replicates 2.0, Standard deviation 0.6022197968075486 %",23.5%
O=C(c1cc(Cl)ccc1NS(=O)(=O)c1ccc(Oc2ccccc2Cl)cc1)N1CCC[C@H](O)C1,inhibition,"PRVABC59, Concentration 49.5 uM, Number of replicates 2.0, Standard deviation 2.1414055085112063 %",8.55%
same,inhibition,"PRVABC59, Concentration 99.01 uM, Number of replicates 2.0, Standard deviation 0.8713297847731235 %",39.7%
same,inhibition,"PRVABC59, Concentration 198.0 uM, Number of replicates 2.0, Standard deviation 0.024611062132057417 %",79.8%
O=C(c1cc(Cl)ccc1NS(=O)(=O)c1ccc(Oc2ccccc2Cl)cc1)N1CCCC1,inhibition,"PRVABC59, Concentration 49.5 uM, Number of replicates 2.0, Standard deviation 2.8745469037851152 %",9.57%
same,inhibition,"PRVABC59, Concentration 99.01 uM, Number of replicates 2.0, Standard deviation 3.402955430557717 %",14.4%
same,inhibition,"PRVABC59, Concentration 198.0 uM, Number of replicates 2.0, Standard deviation 3.9207965622968795 %",20%
O=C(NC[C@H]1CCCO1)c1cc(Cl)ccc1NS(=O)(=O)c1ccc(Oc2ccccc2Cl)cc1,inhibition,"PRVABC59, Concentration 49.5 uM, Number of replicates 2.0, Standard deviation 0.526737151348054 %",37%
same,inhibition,"PRVABC59, Concentration 99.01 uM, Number of replicates 2.0, Standard deviation 0.29372509619508946 %",35.9%
same,inhibition,"PRVABC59, Concentration 198.0 uM, Number of replicates 2.0, Standard deviation 0.7843616173322282 %",19.9%
